Holding throughout (experiment): NCI-60 one-dose screen, 48 h (100 = growth as untreated, 0 = no growth, -100 = all killed)
Common to all, as to conditions: 10 µM unless noted

In test [1] the test system is EKVX NSCLC.
The test system of test [2] is SN12C renal.
Test [3] concerns UO-31 renal.
Test [4] deals with TK-10 renal.
In test [5] the test system is ACHN renal.
Test [6] concerns CAKI-1 renal.
The subject of test [7] is A498 renal.
Test [8] concerns CCRF-CEM leukemia.
Test [9] concerns SR leukemia.
Test [10] relates to RPMI-8226 leukemia.
The test system of test [11] is OVCAR-8 ovarian.
The test system of test [12] is OVCAR-5 ovarian.
The subject of test [13] is OVCAR-4 ovarian.
The subject of test [14] is SK-OV-3 ovarian.
Test [15] has as its system IGROV1 ovarian.
Test [16] relates to OVCAR-3 ovarian.
Test [17] concerns HS 578T breast.
Test [18] deals with NCI/ADR-RES ovarian.
The subject of test [19] is T-47D breast.
Test [20] has as its system MOLT-4 leukemia.

The panel holds about 83,000 compounds, 20% with a hit somewhere; the sample as a whole holds those more often.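 48-hour exposure, single concentration, 96-well plates; percent growth endpoint where 0 means no net growth. Active: below 10.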 Unmarked numbers belong to inactive results. The source made the active and inactive calls.

For the compound `CC(=O)Nc1cc(F)cc(-c2ccc3[nH]cc(-c4ccccc4)c3n2)c1`, the growth in [1] is 43.7%; in test [2] it was 32.7%; in test [3], 10.1%; in [4], 48.6%; in test [5], 15.9%; in [6] it was -37.1% (active). Further, the growth in test [7] was -20.1% (active); in test [8] it was 16.9%; in test [9], -1.91% (active); in test [10] it was 5.72% (active); in [11], 34%; in [12], 27.4%. Moreover, the growth in test [13] is 42.4%; in test [14], 13.6%; in test [15], 25.7%; in test [16], 32.5%; in [17], 10.5%; in test [18], 33.5%. The growth in test [19] is 26.8%.

With `O=C1c2c(c3c4cc(Br)ccc4[nH]c3c3ccc4ccccc4c23)C(=O)N1CCO`, the growth in [1] was 100%; in [2], 89.5%; in test [3], 78%; in test [4], 160%; in [5] it was 73.7%; in test [6], 69.6%. The growth was 90.6% in test [7]; 64.6% in [8]; 70.5% in [20]; -6.75% (active) in test [9]; 80.3% in test [10]; 85.2% in test [11]. Moreover, the growth in test [12] was 108%; in test [14], 89.3%; in [15], 73.9%; in [17] it was 103%; in test [18], 90.5%; in test [19] it was 51.5%.

As for `NC(=O)c1c(NC(=O)c2ccc(C3CCCCC3)cc2)sc2c1CCC(=O)C2`, the growth was 14.2% in [1]; 23.7% in [2]; 11.6% in test [3]; 16.7% in test [4]; 4.68% (active) in test [5]; -2.11% (active) in [6]. Moreover, the growth in [7] is 67.6%; in test [8], 9.82% (active); in test [20], 11.3%; in [9] it was 5.25% (active); in [10], -15% (active); in [11] it was 14.8%. Further, the growth was 23.4% in test [12]; -0.0254% (active) in test [13]; 24.7% in test [15]; 22.4% in test [16]; 35.4% in [17]; -5.15% (active) in test [19].

Consider `O=C(CSc1nc2sc3c(c2c(=O)n1-c1ccc(Cl)cc1)CCCC3)NNC(=O)Nc1cccc(C(F)(F)F)c1`, for which the growth in test [1] was 31.5%; in test [2] it was 14.6%; in [3], 13.2%; in [4], 48.3%; in test [5] it was 6.86% (active); in [6], 13.7%. Besides, the growth was -5.48% (active) in test [7]; 17.1% in test [8]; 8.64% (active) in [20]; 5.49% (active) in [9]; -7.39% (active) in test [10]; 22.1% in [11]. For the same compound, the growth was 52.6% in [12]; 62.1% in test [14]; 24.4% in test [15]; 5.17% (active) in test [16]; 56.9% in [17]; 32.2% in test [18]. In addition, in test [19], the growth is 13.2%.

Take `CN(C)c1ccc(-c2c(NC(C)(C)C)nc3c(OCCc4ccccc4)cccn23)cc1`: the growth was 8.16% (active) in [1]; 12.5% in test [2]; 4.11% (active) in test [3]; 52.1% in [4]; 17.7% in [5]; 11.7% in [6]. The growth in test [7] is 24.5%; in [8] it was 5.5% (active); in test [20], 1.16% (active); in test [9], -0.837% (active); in test [10], -27.5% (active); in [11] it was 18.7%. Also, the growth in test [12] was 21.5%; in test [14], 8.93% (active); in test [15], 23.3%; in [16], 20.2%; in test [17], 23.8%; in test [18] it was 4.77% (active). Besides, the growth in test [19] was 10.1%.

Regarding `C/C(=C(/c1ccc(Cl)cc1)c1ccc(OCCN)cc1)c1ccc(C)cc1`, the growth in test [1] was 98.8%; in [2], 95.7%; in [3], 83.2%; in test [4], 116%; in test [5], 96.6%; in test [6] it was 86.6%. Besides, the growth in test [7] is 97.4%; in test [8] it was 98.9%; in test [9] it was 88.6%; in test [10], 96.5%; in [11], 100%; in [12] it was 101%. Besides, the growth in test [13] was 97%; in test [14], 120%; in test [15], 100%; in [16], 105%; in test [17], 96.7%; in test [18] it was 111%. For the same compound, the growth in test [19] was 96.8%.

In the case of `CC1=C(C)C(=O)C(Nc2ccccc2)=C(Cl)C1=O`, the growth in test [1] was 55.2%; in test [2], 91.1%; in test [3], 98.8%; in [4], 128%; in [5], 100%; in test [6] it was 96.1%. Also, the growth in [7] was 91.2%; in test [8], 5.28% (active); in test [20], 12.7%; in test [9], 62.9%; in test [10] it was 53.6%; in test [11] it was 94.9%. For the same compound, the growth in test [12] was 104%; in test [13], -97.9% (active); in test [15], 9.69% (active); in test [16] it was 102%; in [17], 101%; in [19], -38.9% (active).

Source of the values: PubChem BioAssay (NCI).
